In PubChem BioAssay one finds outcome and inhibition data, which are given here for 15 molecules.

For part of these data: Measured potencies and affinities stand elsewhere. The source made the active and inactive calls.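 The calls were made as follows, unless noted: active = membrane potential signal rise above negative control mean plus 3 SD in both duplicates, also active in the earlier TRPC4 screen; inactive = the rest.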

A word on the inhibition: it is the change of the read-out against control, counted positive when it falls.

In assay [1] the test system is TRPC4 beta (transient receptor potential cation channel C4), mouse. The assay is described as follows: activators of mouse TRPC4 channel, confirmation, cell-based, Fluo4 calcium, HEK293 TRPC4beta/mu-opioid, duplicates, 10 µM (AID 2426;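 active = fluorescence ratio normalized to control raised more than 50% in primary screen plus both repeat runs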). The settings on record: Fluo4 calcium fluorescence, at 10 µM; active compounds read high.
Assay [2] concerns transient receptor potential cation channel C4 beta (TRPC4), mouse. Put plainly: activators of mouse TRPC4 channel, confirmation, cell-based, second round, Fluo4, HEK293 TRPC4beta/mu-opioid, 1 µM (AID 2461;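 active = primary screen active and over 50% activation in each of two duplicate runs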). The settings on record: Fluo4 calcium fluorescence, at 1 µM; active compounds read high.
The subject of assay [3] is TRPC4 (transient receptor potential cation channel C4 beta), mouse. The assay is described as follows: positive allosteric modulators of mouse TRPC4, confirmation, cell-based, second round, Fluo-4, HEK293 TRPC4beta/mu-opioid, 1 µM (AID 2554;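 active = primary screen hit whose fluorescence ratio, in both repeats, exceeds the weak agonist control mean by 3 SD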). The settings on record: DAMGO EC20, Fluo-4 calcium flux, at 1 µM; active compounds read high. (In general: Calcium assays in cells follow changes in intracellular calcium, usually with a dye or a luminescent sensor.)

Assay [4] relates to TRPC4 beta (transient receptor potential cation channel C4), mouse. Put plainly: positive allosteric modulators of mouse TRPC4, confirmation, cell-based, Fluo-4, HEK293 TRPC4beta/mu-opioid (AID 2555;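 active = primary screen hit whose calcium fluorescence ratio, in both repeats, exceeds the weak agonist control mean by 3 SD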). The settings on record: DAMGO EC20, Fluo-4 calcium flux, at 10 µM; active compounds read high.
In assay [5] the target is Short transient receptor potential channel 4 (Mus musculus) (UniProt Q9QUQ5). Put plainly: inhibitors of mouse TRPC4 channel, confirmation, cell-based, Fluo4, HEK293 TRPC4beta/mu-opioid (AID 2636;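 active = calcium signal cut by more than 3 SD below the full-agonist control yet still positive, in both repeats and the earlier primary screen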). To be noted: DAMGO, Fluo4 calcium flux, at 10 µM; active compounds read high.
The target is the same in assay [6]. Put plainly: inhibitors of mouse TRPC4 channel, confirmation, cell-based, second round, Fluo4, HEK293 TRPC4beta/mu-opioid, 1 µM (AID 2637;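 active = calcium signal ratio cut to more than 3 SD under the fully stimulated control mean yet still positive, in both repeats and the primary screen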;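 as to inhibition: percent of integrated ratio relative to wells lacking test compound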). To be noted: Fluo4 calcium flux, DAMGO, at 1 µM; active compounds read high.
Assay [7] has the same target. Put plainly: mouse TRPC4 channel activators, dose response, cell-based, HEK293 TRPC4/mu-opioid, Fluo-4 calcium (AID 434937;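 active = primary screen activator hit with a dose response curve and TRPC4 channel activation at any tested dose; inactive = no activation, no dose response, or not a primary hit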).
For assay [8] the target is unchanged. Put plainly: TRPC4 positive allosteric modulators, dose response, cell-based, HEK293 TRPC4/mu-opioid, Fluo-4 calcium, EC20 DAMGO (AID 434941;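 active = earlier screen potentiator hit that boosts the TRPC4 ion channel at some dose, with a dose response; inactive = no potentiation, no dose response, or not a prior hit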;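 also: calcium entry triggered by an EC20 dose of DAMGO at the co-expressed mu-opioid receptor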).
The target of assay [9] is Short transient receptor potential channel 6 (Mus musculus) (UniProt Q61143). The assay is described as follows: inhibition of mouse TRPC6 channel, confirmation, selectivity assay for TRPC4 inhibitor project, cell-based, HEK293, membrane potential dye, duplicate (AID 434948;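 active = active in primary screen and both duplicates, each dropping signal beyond three positive-control SD with fluorescence still positive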). To be noted: HEK293 TRPC6, membrane potential dye fluorescence, at 10 µM, stimulated with maximal-effect acetylcholine; active compounds read high.

Assay [10] shares this target. Put plainly: activation of mouse TRPC6 channel, confirmation, selectivity assay for TRPC4 activator project, cell-based, HEK293, membrane potential dye, duplicate (AID 434950). To be noted: HEK293 TRPC6, membrane potential fluorescence, at 10 µM; active compounds read high.
For assay [11] the target is unchanged. The assay is described as follows: TRPC6 potentiation by TRPC4 potentiator hits, confirmation, selectivity assay for TRPC4 potentiator project, HEK293 cells, membrane potential dye, duplicate (AID 434952;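 active = compound raising the membrane signal above positive-control mean plus 3 SD in both repeats, and a primary screen hit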). To be noted: HEK293 TRPC6, membrane potential dye fluorescence, at 10 µM, maximal acetylcholine added after compound; active compounds read high.
Assay [12] addresses Short transient receptor potential channel 4 (Mus musculus) (UniProt Q9QUQ5). Put plainly: calcium flux activators in TRPC4/5HT1a cells, counter-screen for TRPC4 activator project, cell-based, second counter screen, HEK293 TRPC4/5HT1a, Fluo-4 (AID 434977;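 active = calcium signal rise above buffer-control mean plus 5 SD in both duplicates, and also a hit in the primary screen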). To be noted: Fluo-4 calcium flux, at 10 µM; active compounds read high.
Assay [13] in a line: calcium flux inhibitors in TRPC4/5HT1a cells, confirmation, counter-screen for TRPC4 inhibitor project, cell-based, second counter screen, HEK293 TRPC4/5HT1a, Fluo-4 (AID 434978;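 active = primary screen active whose calcium signal fell more than 3 SD beyond the full-serotonin control mean in both duplicate plates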;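 as to outcome: serotonin given first at submaximal then at maximal dose after compound preincubation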). To be noted: Fluo-4 calcium flux, at 10 µM, serotonin added to trigger calcium flux; active compounds read high.
For assay [14], the system named is TRPC4 (mouse), co-expressed with 5HT1a in HEK293. The assay is described as follows: calcium flux potentiators in TRPC4/5HT1a cells, confirmation, counter-screen for TRPC4 potentiator project, cell-based, second counter screen, HEK293 TRPC4/5HT1a, Fluo-4 (AID 434979;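 active = signal rise over 3 SD above mean of control wells given weak agonist, in both repeats and first screen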). The settings on record: Fluo-4 calcium flux, at 10 µM, serotonin added at its EC20 dose; active compounds read high.

The nature of assay [15]: calcium flux activation in mu-opioid HEK293 cells, confirmation, counter-screen for TRPC4 activator project, cell-based, HEK293 mu-opioid receptor line (AID 449723;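 active = hit in primary screen, with calcium signal over 5 SD above buffer well mean in both duplicates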;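 also: counter screen cells carry the mu-opioid receptor alone and lack TRPC4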). The settings on record: Fluo-4 calcium fluorescence, at 10 µM; active compounds read high.
Assay [16] is described as follows: calcium flux enhancement in mu-opioid HEK293 cells, confirmation, counter-screen for TRPC4 allosteric potentiator project, cell-based, HEK293 mu-opioid receptor line (AID 449724;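 active = calcium signal rise more than 3 SD above the low-dose agonist control mean, in both duplicate plates and the primary screen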;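 also: HEK293 cells carrying mu-opioid receptor only with no TRPC4 channel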). The settings on record: Fluo-4 calcium flux, at 10 µM, compound added before EC20 DAMGO stimulus; active compounds read high.

Sequence of Short transient receptor potential channel 4 (Mus musculus) (Q9QUQ5 whole entry, looked up): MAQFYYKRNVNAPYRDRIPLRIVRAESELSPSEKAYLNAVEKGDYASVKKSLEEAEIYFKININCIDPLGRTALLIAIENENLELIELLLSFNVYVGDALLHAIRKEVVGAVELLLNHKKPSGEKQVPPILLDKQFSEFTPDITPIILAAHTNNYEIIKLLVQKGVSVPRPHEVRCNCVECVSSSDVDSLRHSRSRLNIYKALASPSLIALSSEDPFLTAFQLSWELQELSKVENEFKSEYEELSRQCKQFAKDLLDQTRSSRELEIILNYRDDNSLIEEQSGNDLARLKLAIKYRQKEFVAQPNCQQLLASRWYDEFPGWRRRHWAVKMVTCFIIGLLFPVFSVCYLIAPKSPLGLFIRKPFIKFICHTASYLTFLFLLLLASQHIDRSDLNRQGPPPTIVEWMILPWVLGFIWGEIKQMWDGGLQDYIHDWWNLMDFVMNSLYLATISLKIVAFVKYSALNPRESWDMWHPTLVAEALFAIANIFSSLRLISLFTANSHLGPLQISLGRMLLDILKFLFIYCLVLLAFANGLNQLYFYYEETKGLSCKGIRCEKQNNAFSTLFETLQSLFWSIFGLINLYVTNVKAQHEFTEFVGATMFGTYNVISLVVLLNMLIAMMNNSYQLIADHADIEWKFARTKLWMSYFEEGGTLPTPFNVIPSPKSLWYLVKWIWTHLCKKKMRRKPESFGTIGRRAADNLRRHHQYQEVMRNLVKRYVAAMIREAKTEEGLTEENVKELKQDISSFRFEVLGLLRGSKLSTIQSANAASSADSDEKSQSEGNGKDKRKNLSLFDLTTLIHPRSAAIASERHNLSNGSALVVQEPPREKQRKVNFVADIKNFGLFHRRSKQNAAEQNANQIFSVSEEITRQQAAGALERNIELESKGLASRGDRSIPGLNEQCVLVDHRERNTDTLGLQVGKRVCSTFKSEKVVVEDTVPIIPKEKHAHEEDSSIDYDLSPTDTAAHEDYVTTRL
Sequence of Short transient receptor potential channel 6 (Mus musculus) (Q61143 whole entry, looked up): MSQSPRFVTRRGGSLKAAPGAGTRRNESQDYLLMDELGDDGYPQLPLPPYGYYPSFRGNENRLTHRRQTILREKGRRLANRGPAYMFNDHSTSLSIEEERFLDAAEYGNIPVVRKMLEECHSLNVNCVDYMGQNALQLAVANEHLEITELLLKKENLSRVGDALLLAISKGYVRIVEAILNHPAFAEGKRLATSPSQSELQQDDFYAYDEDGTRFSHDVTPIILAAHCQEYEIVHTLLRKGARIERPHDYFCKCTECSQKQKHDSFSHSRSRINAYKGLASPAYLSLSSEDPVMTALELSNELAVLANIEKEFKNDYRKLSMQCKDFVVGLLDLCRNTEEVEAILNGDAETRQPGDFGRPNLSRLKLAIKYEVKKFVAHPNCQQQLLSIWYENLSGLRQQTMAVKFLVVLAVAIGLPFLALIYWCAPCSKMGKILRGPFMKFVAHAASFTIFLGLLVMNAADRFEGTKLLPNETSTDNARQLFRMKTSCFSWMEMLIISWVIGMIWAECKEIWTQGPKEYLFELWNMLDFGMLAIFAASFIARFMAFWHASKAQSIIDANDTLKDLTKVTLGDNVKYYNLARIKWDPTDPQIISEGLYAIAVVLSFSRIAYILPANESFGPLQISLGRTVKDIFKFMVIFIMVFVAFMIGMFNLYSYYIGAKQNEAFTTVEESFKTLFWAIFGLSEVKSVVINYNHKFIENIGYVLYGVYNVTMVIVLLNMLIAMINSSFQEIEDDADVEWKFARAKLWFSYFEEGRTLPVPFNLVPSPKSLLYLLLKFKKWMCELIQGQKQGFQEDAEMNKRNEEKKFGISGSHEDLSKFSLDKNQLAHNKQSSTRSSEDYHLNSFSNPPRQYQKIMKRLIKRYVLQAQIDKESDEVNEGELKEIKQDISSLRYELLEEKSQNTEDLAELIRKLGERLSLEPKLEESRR

Regarding `CC(=O)N1CCN(c2ccccc2NC(=O)c2ccc3ccccc3c2)CC1`, the result in assay [1], in [2], in [3], in assay [4], in assay [7] and in assay [8] was inactive. The call in assay [9], in assay [10], in assay [11], in [12], in assay [14] and in [15] was inactive. Besides, in assay [16], the outcome was inactive. The results for the inhibition in assay [5], in assay [6] and in assay [13] were 85% (active), 74% (active) and 36.5% (active), respectively.

Turning to `CNCc1c(OCc2ccccc2)ccc2ccccc12`, the result in assay [1], in assay [2], in [3], in assay [4], in assay [6] and in [7] was inactive. In addition, the outcome in assay [8], in [10], in [11], in [12], in assay [14] and in assay [15] was inactive. Besides, in [16], the result was inactive. Moreover, the inhibition is 92% (active) in assay [5], 46% (active) in assay [9] and 34.9% (active) in [13].

Regarding `C#Cc1ccc(CN2CCCC(C(=O)Nc3ccccc3Oc3cccnc3)C2)cc1` (stereo not given), the result in assay [1], in assay [2], in assay [3], in assay [4], in assay [7] and in assay [8] was inactive. For the same molecule, the outcome in assay [9], in assay [10], in [11], in assay [12], in assay [14] and in assay [15] was inactive. In [16], the outcome was inactive. Also, the inhibition in assay [5] was 92% (active); in assay [6] it was 39% (active); in assay [13] it was 21.7% (active).

Regarding `Cc1ccc(S(=O)(=O)Nc2cccc(C(=O)NCC(c3ccco3)N3CCCCC3)c2)cc1F` (stereo not given), the outcome in assay [1], in [2], in assay [3], in assay [4], in [7] and in [8] was inactive. The molecule was classed as inactive in assay [9], in assay [10], in assay [11], in assay [12], in assay [13] and in [14]. Besides, the outcome in assay [15] and in assay [16] was inactive. The figures for the inhibition in assay [5] and in assay [6] were 100% (active) and 39% (active), respectively.

`Cc1ccc(Cn2c(Cc3ccccc3)nc3ccccc32)cc1`: the outcome in assay [1], in assay [2], in assay [3], in assay [4], in [5] and in assay [7] was inactive. Further, the outcome in [8], in [9], in [10], in assay [11], in assay [12] and in [14] was inactive. Moreover, the outcome in assay [15] and in [16] was inactive. Further, the values for the inhibition in assay [6] and in assay [13] were 64% (active) and 7.29% (active), respectively.

Turning to `c1csc(-c2nc(NCC3CCCO3)c3ccccc3n2)c1` (stereo not given), the result in assay [1], in assay [2], in [3], in assay [4], in assay [6] and in assay [7] was inactive. Moreover, the result in assay [8], in [9], in assay [10], in assay [11], in assay [12] and in assay [14] was inactive. The result in [15] and in assay [16] was inactive. Besides, the inhibition in [5] was 79% (active); in [13] it was 28% (active).

As for `Cn1c(-c2ccccc2)cnc1NCc1ccc(F)cc1`, the result in assay [1], in [2], in assay [3], in [4], in [7] and in assay [8] was inactive. In addition, the molecule was called inactive in [9], in [10], in [11], in [12], in assay [14] and in [15]. In addition, the outcome in assay [16] was inactive. The results for the inhibition in assay [5], in [6] and in assay [13] were 81% (active), 53% (active) and 25.1% (active), respectively.

`O=C(CCCSc1nc2ccccc2[nH]1)NCc1ccccc1Cl`: the outcome in [1], in assay [2], in assay [3], in assay [4], in [7] and in assay [8] was inactive. Besides, the outcome in assay [9], in assay [10], in assay [11], in assay [12], in assay [14] and in assay [15] was inactive. The result in assay [16] was inactive. Further, the inhibition was 88% (active) in assay [5], 46% (active) in assay [6] and 27.7% (active) in assay [13].

Take `C=CCSc1nnc2n(-c3ccccc3OC)c(=O)c3c4c(sc3n12)CCC4`: the outcome in assay [1], in [2], in assay [3], in assay [4], in assay [6] and in assay [7] was inactive. Further, the outcome in assay [8], in assay [9], in [10], in assay [11], in assay [12] and in assay [14] was inactive. Also, the result in assay [15] and in [16] was inactive. Besides, the inhibition in [5] is 58% (active); in assay [13], 29.1% (active).

In the case of `CC(COc1ccccc1)N1CCC(CO)(Cc2ccccc2)CC1` (stereo not given), the result in [1], in [2], in assay [3], in [4], in assay [6] and in assay [7] was inactive. The result in [8], in assay [9], in assay [10], in [11], in assay [12] and in assay [14] was inactive. Moreover, the outcome in assay [15] and in assay [16] was inactive. Besides, the inhibition in assay [5] is 96% (active); in assay [13], 22.9% (active).

For `CCCCn1c(SCC(=O)OCC)nc2c(sc(=S)n2-c2ccccc2OC)c1=O`, the result in [1], in assay [2], in assay [3], in assay [4], in assay [6] and in assay [7] was inactive. For the same molecule, the outcome in assay [8], in [9], in assay [10], in [11], in [12] and in assay [14] was inactive. Further, the result in assay [15] and in assay [16] was inactive. Besides, the inhibition in assay [5] was 94% (active); in assay [13] it was 14% (active).

`CCCCn1c(NCc2ccc(N(C)C)cc2)nc2ccccc21`: the outcome in assay [1], in [2], in assay [3], in [4], in [7] and in [8] was inactive. The call in assay [10], in assay [11], in [12], in [14], in [15] and in assay [16] was inactive. Further, the inhibition is 93% (active) in assay [5], 50% (active) in [6], 51.5% (active) in assay [9] and 24.4% (active) in [13].

As for `COc1cc(C(F)(F)F)nc2c(Br)c(C(C)(C)C)nn12`, the result in assay [1], in assay [2], in assay [3], in [4], in [7] and in [8] was inactive. In addition, the call in assay [9], in assay [10], in [11], in assay [12], in assay [14] and in assay [15] was inactive. Further, the result in [16] was inactive. Besides, the values for the inhibition in assay [5], in assay [6] and in assay [13] were 92% (active), 65% (active) and 35.3% (active), respectively.

For `COc1ccc(C2=NN(C(=O)c3ccccc3)C(c3ccc(OC)c(OC)c3)C2)c(O)c1` (stereo not given), the outcome in assay [1], in assay [2], in [3], in assay [4], in assay [6] and in [7] was inactive. Moreover, the result in [8], in assay [9], in assay [10], in assay [11], in [12] and in assay [13] was inactive. Besides, the outcome in assay [14], in assay [15] and in [16] was inactive. The inhibition in assay [5] is 66% (active).

Turning to `COc1ccc2c(c1)C=C(CN1CCC(CO)(CCc3ccccc3)CC1)CO2`, the result in assay [1], in assay [2], in [3], in assay [4], in assay [6] and in [7] was inactive. Further, the outcome in assay [8], in assay [9], in [10], in assay [11], in assay [12] and in [14] was inactive. In addition, the result in assay [15] and in assay [16] was inactive. The inhibition was 102% (active) in assay [5] and 35.7% (active) in assay [13].
